Among all 1,600 compounds or so, about 990 (62%) were called active. Another 30% or so got no clear call; they are omitted. Calls come from the whole dose curve; as a rule, active = well fitted inhibition curve with a large enough effect; inconclusive = small, poorly fitted or top-dose-only effect; inactive = no such curve, though single readings can be large or run the other way. So high a share suggests a set chosen from earlier hits. The list is a sample of the results.
Assay: qHTS for Inhibitors of TGF-b: Confirmation of Cherry Picks; note: nearly all actives have a fitted effect of over 65% in size
Settings: HepG2 CAGA-GFP TGF-b reporter, GFP fluorescence, 18 h, cells stimulated with TGF-beta, 500 pg/mL; series mostly up to 46.1 µM
Excerpt: TGF-b is a main component in the TGF-b signaling pathway which plays diverse roles in cellular and development pathways. TGF-b is mediated through transcription factors called "Smads". Although the Smad-dependent pathway is the primary canonical TGF-b signaling mode, TGF-b1 can also activate alternative signaling pathways, including those involving MAPK (ERK, JNK and p38). This interaction may mediate or enhance Smad-dependent responses, or can exert Smad-independent effects. The complexity of this signaling cascade allows the TGF-b superfamily to perform unique, overlapping or redundant functions. We believe that targeting the TGF-beta pathway at the Smad-transcription factor level may eliminate the consequences of disrupting the entire pathway and offer specificity without affecting other signaling pathways. Smad3 is the primary transducer of TGF-b's signals and Smad3 regulates many functions attributed to TGF-b signaling. We hypothesize that Smad3 inhibitors will selectively eliminate Smad3-specific TGF-beta signals without undesired off-target effects. We aim to identify Smad3-small molecule antagonists using a quantitative high throughput screening (qHTS) approach. In this assay, hits identified from the primary screen were re-tested. MH087449NIH Chemical Genomics Center [NCGC] NIH Molecular Libraries Probe Centers Network [MLPCN] MLPCN Grant: MH087449 Assay Submitter (PI): Sushil Rane, National Institute of Diabetes and Kidney Diseases
Suspensions of trypsinized HEPG2 CAGA-GFP cells were dispensed into white, tissue culture-treated, solid 1536-well plates at 5uL/well (1000 cells/well final concentration) in DMEM medium supplemented with 1% FBS. Plates were incubated at 37 degrees C for 2 hours, after which 23 nL of compounds or DMSO were delivered to each well using a pin tool. One uL of recombinant TGF-beta in DMEM (1% FBS) was then dispensed (500 pg/mL final concentration), and plates were incubated at 37 degrees C for 18 hours. The plates were measured on an Acumen eX3 Explorer plate reader for GFP fluorescence (ex488/em500-530). GFP values were calculated by determining the mean GFP fluorescence of individual cells, and compiling these values for each well to determine a total well GFP signal. The %Activity was determined from the corrected fluorescence values. A titration of the known TGF-B inhibitor SB431542 was included to monitor plate performance, while unstimulated HEPG2 (-TGF-B) control wells were used to normalize %Activity of identified inhibitors; unstimulated wells corresponded to 100%Activity (full inhibition), while stimulated cell controls (+DMSO) were used to normalize 0%Activity (no inhibition). Concentration-response curves were fitted to the signals arising from the resulting fluorescence. The concentration-effect curves were then classified based on curve quality (r2), response magnitude and degree of measured activity, and compounds were subsequently categorized based on their curve class.
Potency is the fitted concentration of half-maximal effect.

**Q.** For `Clc1ccc2c(c1)C1=C(C(c3ccncc3)O2)C(c2ccc(Br)cc2)n2ncnc2N1` (stereo not given), which Potency is on record?
**A.** 2.31 µM (active)

**Q.** Which Potency does the source give for `Cc1cccc2sc(N(CCCN(C)C)C(=O)CCS(=O)(=O)c3ccccc3)nc12` here?
**A.** 5.17 µM (active)

**Q.** With `O=C(Nc1nnc(S(=O)(=O)N2CCCCCC2)s1)c1cccc(Br)c1` as the molecule, how does the Potency read?
**A.** 23.1 µM (active)

**Q.** For `Cc1ccc(CN2CC(N3CCC(Cc4ccccc4)CC3)CS2(=O)=O)cc1` (stereo not given), which Potency is on record?
**A.** 20.6 µM (active)

**Q.** Which Potency does the source give for `COc1cc(/C=C2\Oc3ccc(C#Cc4ccc(O)cc4)cc3C2=O)cc(OC)c1` here?
**A.** 6.51 µM (active)

**Q.** For `CC(=O)c1ccc(-c2cnc3c(NC=O)cc(-c4cccc(NS(C)(=O)=O)c4)cn23)cc1`, which Potency is on record?
**A.** 0.731 µM (active)

**Q.** For `O=C(Nc1ccc(Cl)cc1)Nc1nnc(/C=C/c2ccccc2)s1`, which Potency is on record?
**A.** inactive

**Q.** Which Potency does the source give for `COc1ccc(C(=O)c2c3ccc([N+](=O)[O-])cc3[n+]([O-])n2CCCN)cc1` here?
**A.** 18.4 µM (active)

**Q.** With `Cc1cccc(NS(=O)(=O)c2ccc(-c3cnc(C4CC4)o3)cc2)c1` as the molecule, how does the Potency read?
**A.** 16.4 µM (active)

**Q.** With `CN(c1ccccc1)S(=O)(=O)c1ccc(C(=O)N2CCN(c3ccccc3Cl)CC2)cc1` as the molecule, how does the Potency read?
**A.** 5.8 µM (active)

**Q.** Which Potency does the source give for `COc1ccc(CC(=O)Nc2ccccc2NC(=O)c2ccco2)cc1OC` here?
**A.** inactive

**Q.** Which Potency does the source give for `CCOc1ccc(CCN2C(=S)N([C@@H](CC(C)C)CN3CCC[C@@H]3CN3C(=S)NC[C@@H]3Cc3ccc(O)cc3)C[C@@H]2CC(C)C)cc1` here?
**A.** 18.4 µM (active)

**Q.** With `Clc1cccc(Cc2c(-c3cccc(Cl)c3)nc3ccc(Cl)cn23)c1` as the molecule, how does the Potency read?
**A.** 18.4 µM (active)

**Q.** Which Potency does the source give for `COc1cc(NC(=O)c2ccccc2NS(=O)(=O)c2ccc(Cl)s2)cc(OC)c1` here?
**A.** 5.8 µM (active)

**Q.** With `COc1cc(NC(=O)c2[nH]cnc2C(N)=O)cc(C(=O)Nc2cccc(C(F)(F)F)c2)c1` as the molecule, how does the Potency read?
**A.** 16.4 µM (active)

**Q.** Which Potency does the source give for `Cc1cccc(NC(=O)c2nc(S(=O)(=O)Cc3ccccc3)ncc2Cl)c1` here?
**A.** 4.11 µM (active)

**Q.** Which Potency does the source give for `Cc1ccnc(NC(=O)C2CCN(S(=O)(=O)c3c(C)c(C)cc(C)c3C)CC2)c1` here?
**A.** 7.31 µM (active)

**Q.** Which Potency does the source give for `Cc1ccc(S(=O)(=O)Nc2nc3ccccc3nc2N2CCc3ccccc3C2)cc1` here?
**A.** 18.4 µM (active)

**Q.** With `O=C(/C(=C/c1cccc(Cl)c1)c1nc2ccccc2[nH]1)c1ccccc1` as the molecule, how does the Potency read?
**A.** 2.91 µM (active)

**Q.** For `CCCOc1ccccc1C1CC(=O)Nc2cc3c(cc21)OCO3` (stereo not given), which Potency is on record?
**A.** 8.2 µM (active)

**Q.** Which Potency does the source give for `Cc1nc(/N=C(\N)NC(=O)NC2CCCCC2)nc2ccccc12` here?
**A.** 11.6 µM (active)

**Q.** With `CCC(C)N1C(=O)S/C(=C/c2ccc(Sc3nc4ccccc4[nH]3)o2)C1=O` (stereo not given) as the molecule, how does the Potency read?
**A.** 5.17 µM (active)

**Q.** With `c1ccc2cc3c(NCCN4CCOCC4)ccnc3cc2c1` as the molecule, how does the Potency read?
**A.** 18.4 µM (active)

**Q.** Which Potency does the source give for `OCC1OC(n2cnc3c(N4CCCC4)ncnc32)C(O)C1O` (stereo not given) here?
**A.** 2.59 µM (active)

**Q.** Which Potency does the source give for `Cc1cccc(-c2nc(Nc3ccc(O)cc3)c3ccccc3n2)c1` here?
**A.** 18.4 µM (active)

**Q.** Which Potency does the source give for `O=C(Nc1ccc(Br)cn1)c1ccc([N+](=O)[O-])o1` here?
**A.** 18.4 µM (active)

**Q.** For `O=C(Nc1ccc(C2CC2(Cl)Cl)cc1)c1cccc([N+](=O)[O-])c1` (stereo not given), which Potency is on record?
**A.** inactive

**Q.** With `c1ccc(-c2cn3c(n2)CCc2ccc4cccnc4c2-3)cc1` as the molecule, how does the Potency read?
**A.** inactive

**Q.** Which Potency does the source give for `CCCOc1ccc(F)cc1-c1cc(C(=O)Nc2ccc(F)c(Cl)c2)[nH]n1` here?
**A.** 20.6 µM (active)

**Q.** With `O=[N+]([O-])c1ccccc1S(=O)(=O)Nc1cccc2cccnc12` as the molecule, how does the Potency read?
**A.** 13 µM (active)

**Q.** For `COc1cc(CC(=O)Nc2nc(-c3ccc(F)c(F)c3)cs2)cc(OC)c1OC`, which Potency is on record?
**A.** 11.6 µM (active)

**Q.** With `CCN(CC)C(=O)C1=C(C)N(Cc2ccc(C(C)(C)C)cc2)C(=O)C(CC(=O)NCc2cccc3ccccc23)C1` (stereo not given) as the molecule, how does the Potency read?
**A.** 14.6 µM (active)

**Q.** Which Potency does the source give for `Clc1ccc(Nc2nc(-c3cccs3)cs2)nc1` here?
**A.** 13 µM (active)

**Q.** For `CN(C)c1nc(N)nc(CSc2nnnn2-c2cccc3ccccc23)n1`, which Potency is on record?
**A.** 7.31 µM (active)

**Q.** Which Potency does the source give for `COc1ccc(CNC(=O)C[C@H]2C[C@H](C(=O)N3CCOCC3)[C@@]3(CCC4CCCC4)c4[nH]c5ccc(Cl)cc5c4CCN3C2=O)cc1OC` here?
**A.** 4.61 µM (active)

**Q.** For `Cc1oc2c(F)c(F)c(F)c(F)c2c1S(=O)(=O)Nc1cccc(C(F)(F)F)c1`, which Potency is on record?
**A.** 20.6 µM (active)

**Q.** Which Potency does the source give for `CN(C)CCNC(=O)c1ccc(Cl)c2cc3ccccc3nc12` here?
**A.** 3.26 µM (active)

**Q.** For `CCOC(=O)C1=C(N)N(c2ccc(C)cc2)C2=C(C(=O)CCC2)C1c1cccs1` (stereo not given), which Potency is on record?
**A.** 23.1 µM (active)

**Q.** Which Potency does the source give for `COC(=O)N/N=C/c1cn(CCCOc2ccc(C)cc2)c2ccccc12` here?
**A.** 14.6 µM (active)

**Q.** For `Oc1c(CN2CCN(c3ccc(F)cc3)CC2)cc(Cl)c2cccnc12`, which Potency is on record?
**A.** 6.51 µM (active)

**Q.** With `CN(C)c1nc(=Nc2cccc(Cl)c2)ss1` as the molecule, how does the Potency read?
**A.** 5.17 µM (active)

**Q.** Which Potency does the source give for `CC(=NNC(=S)N1CCCCCC1)c1ccccn1` here?
**A.** 0.651 µM (active)

**Q.** For `CC(=O)c1cccc(-c2cnc3c(NC=O)cc(-c4ccc(N(C)C)cc4)cn23)c1`, which Potency is on record?
**A.** 7.31 µM (active)

**Q.** With `OCCCNc1nccc(-c2cc(Nc3cccc(Cl)c3)ncn2)n1` as the molecule, how does the Potency read?
**A.** 0.411 µM (active)

**Q.** For `Cn1c(=O)n(C)c2cc(S(=O)(=O)N3CCCc4ccccc43)ccc21`, which Potency is on record?
**A.** inactive

**Q.** For `COc1cc(NC(=O)COC(=O)c2ccc([N+](=O)[O-])s2)cc(OC)c1OC`, which Potency is on record?
**A.** 23.1 µM (active)

**Q.** For `Cc1cccc(CS(=O)(=O)c2ncc(Cl)c(C(=O)Nc3ccc(F)cc3)n2)c1`, which Potency is on record?
**A.** 5.17 µM (active)

**Q.** Which Potency does the source give for `COC(=O)COc1cccc2c(=O)n(CC(=O)NCc3ccccc3)ccc12` here?
**A.** inactive

**Q.** With `S=C(NCC1COc2ccccc2O1)Nc1ccc(Br)cc1` (stereo not given) as the molecule, how does the Potency read?
**A.** 18.4 µM (active)

**Q.** For `O=C(NC1=CC(=O)c2ccccc2C1=O)c1ccccc1`, which Potency is on record?
**A.** 5.17 µM (active)

**Q.** With `COc1ccc2nc(N3CCN(C(=O)c4ccc([N+](=O)[O-])o4)CC3)sc2c1` as the molecule, how does the Potency read?
**A.** 20.6 µM (active)

**Q.** Which Potency does the source give for `COc1cccc2sc(N(CCCN(C)C)C(=O)CCS(=O)(=O)c3ccccc3)nc12` here?
**A.** 3.26 µM (active)

**Q.** For `COc1ccc(C)cc1S(=O)(=O)N1CCN(S(=O)(=O)c2cc(C(=O)O)ccc2C)CC1`, which Potency is on record?
**A.** inactive

**Q.** Which Potency does the source give for `Cc1nn(-c2ccccc2)c(C)c1/C=N/NC(=O)CSc1nc2ccccc2c(=O)n1-c1ccccc1` here?
**A.** 2.31 µM (active)

**Q.** Which Potency does the source give for `COc1ccc(-c2onc(C)c2-c2ccc3c(c2)OCCO3)c(O)c1` here?
**A.** 16.4 µM (active)
